This is an account of results in PubChem BioAssay (NCATS).

Unmarked numbers belong to inactive results. Results filed as inconclusive are left out. A call without a number means that no potency is given here. Active and inactive are the calls of the source. The call rests on the fitted dose curve; in most records, active means well fitted curve in the direction sought with a large enough effect; inconclusive means small, poorly fitted or top-dose-only effect, or another doubt; inactive means no such curve, though single readings can be large; an effect the other way counts as inactive or inconclusive.

Experiment [1] deals with Luciferin 4-monooxygenase (Photinus pyralis) (UniProt P08659). Nature of the experiment: Primary firefly luciferase (FLuc) qHTS assay for identification of artifact compounds. (AID 1845220). Further: nearly all actives have a fitted effect of over 60% in size. Particulars: purified firefly luciferase, luminescence, 5 min; series mostly up to 54.1 µM. The method in brief:
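FLuc 10 nM; luciferin 10 uM; ATP 10 uM; Tris-acetate pH 7.6, Mg-acetate 10 mM; 15 min RT preincubation; 5 min reaction; luminescence.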
Background: qHTS replaces the single test concentration by a dilution series.

Experiment [2] can be described thus: Primary fluorescence-based thiol-reactive (MSTI) qHTS assay for identification of artifact compounds. (AID 1845221). Further: nearly all actives have a fitted effect of over 65% in size. Further: potency means the concentration at half of the fitted maximal effect.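 On activity change, negative = thiol reactive: thiol-reactive compounds lower the probe fluorescence signal.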 Particulars: MSTI thiol-reactivity probe, 1 h; series mostly up to 53.8 µM. The method in brief: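 Probe: MSTI 4 uM, PBS pH 7.4, 2% DMSO. Incubation 1 h, RT, light-protected. Readout fluorescence 525/598 nm.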
Experiment [3] concerns Nanoluciferase (engineered Oplophorus gracilirostris luciferase). Nature of the experiment: Primary Nanoluciferase (NLuc) qHTS assay for identification of artifact compounds. (AID 1845222).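 Further: NLuc secreted into diluted conditioned medium of S16 cells.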 Conditions: NLuc-conditioned medium, Nano-Glo luminescence, 5 min; series mostly up to 54.1 µM. Put shortly:
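NLuc from S16 cell medium (1:55) plus test compounds, 15 min, room temperature. Luminescence after Nano-Glo (1:100) addition, 5 min.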

A short description of experiment [4]: Primary redox qHTS assay for identification of artifact compounds. (AID 1845223). Particulars: Amplex Red/HRP redox cycling with DTT, fluorescence; series mostly up to 53.8 µM. Put shortly:
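Redox-cycling detection via DTT (250 uM final) oxidation coupled to Amplex Red (25 uM)/HRP (250 mU/mL) in HBSS. 15 min preincubation plus 30 min after DTT, room temperature. Ex/Em 525/598 nm; 4-parameter Hill fit against DMSO and 10 uM DA3003.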

Experiment [5] concerns the target Cytochrome P450 2D6 (Homo sapiens) (UniProt P10635). Description: qHTS for inhibitors of CYP2D6 against the NCATS DSHEA and TCM libraries (AID 1919972). Conditions: CYP2D6 enzymatic inhibition, luminescence qHTS; series mostly up to 34.1 µM. The method in brief: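 CYP2D6 enzyme with pro-luciferin substrate in manufacturer buffer (typically 100 mM KPO4), preincubated 15 min RT with substances (most at 19.5 nM upward); NADPH regeneration system (1x) started 30–45 min RT reaction; P450-Glo luminescence read after 30 min; quinidine as intraplate control.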

In experiment [6] the target is Cytochrome P450 2C19 (Homo sapiens) (UniProt P33261). Nature of the experiment: qHTS for inhibitors of CYP2C19 against the NCATS DSHEA and TCM libraries (AID 1919974).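 Further: luminescence from luciferin released by CYP2C19 oxidation of a pro-luciferin substrate; potency means the concentration at half of the fitted maximal effect.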 Particulars: CYP2C19 enzyme inhibition, luminescence qHTS; series mostly up to 34.1 µM. Put shortly:
(§1)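 Each CYP isoform and its pro-luciferin substrate, at isoform-specific final concentrations, were preincubated 15 min at RT with substances. NADPH regeneration solution (1x) started a 30-45 min reaction, and P450-Glo luminescence was read.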

Experiment [7] is described as follows: KB-3-1 P-gp reporter qHTS against the NCATS DSHEA and TCM libraries (AID 1919975). Conditions: KB-3-1 parental cells, CellTiter-Glo luminescence viability, 72 h; series mostly up to 26.1 µM. The method in brief:
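CellTiter-Glo luminescence viability readout; KB-3-1 parental cells, 500/well, attached ~4 h, then compound for ~72 h, 37C, 5% CO2. Bortezomib intraplate control.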

For experiment [8], the target named is Cytochrome P450 3A4 (Homo sapiens) (UniProt P08684). Nature of the experiment: qHTS for inhibitors of CYP3A4 against the NCATS DSHEA and TCM libraries (AID 1919971).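 Further: inhibition lowers luminescence from luciferin made by CYP3A4.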 Conditions: recombinant CYP3A4 enzyme activity, luminescence qHTS; series mostly up to 34.1 µM. The method in brief: as §1
Chain of Cytochrome P450 3A4 (Homo sapiens) (P08684 whole entry, looked up): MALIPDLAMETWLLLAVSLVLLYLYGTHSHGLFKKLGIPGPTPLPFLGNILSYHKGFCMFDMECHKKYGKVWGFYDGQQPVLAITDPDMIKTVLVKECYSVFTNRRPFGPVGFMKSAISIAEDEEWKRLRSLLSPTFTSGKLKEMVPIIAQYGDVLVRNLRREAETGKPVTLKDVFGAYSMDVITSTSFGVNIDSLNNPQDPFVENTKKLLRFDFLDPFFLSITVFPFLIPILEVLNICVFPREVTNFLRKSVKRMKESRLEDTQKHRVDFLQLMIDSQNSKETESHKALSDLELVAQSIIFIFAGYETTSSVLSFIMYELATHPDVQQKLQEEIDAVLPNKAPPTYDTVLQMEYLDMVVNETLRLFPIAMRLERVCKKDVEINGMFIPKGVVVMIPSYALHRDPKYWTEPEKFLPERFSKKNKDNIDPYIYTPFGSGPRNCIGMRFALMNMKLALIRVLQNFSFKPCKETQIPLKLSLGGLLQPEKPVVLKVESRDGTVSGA
For experiment [9], the target named is Cytochrome P450 2C9 (Homo sapiens) (UniProt P11712). Description: qHTS for inhibitors of CYP2C9 against the NCATS DSHEA and TCM libraries (AID 1919973).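 Further: luminogenic pro-luciferin CYP2C9 substrate turned into luciferin with NADPH regeneration.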 Particulars: recombinant CYP2C9 enzyme activity, luminescence; series mostly up to 34.1 µM. The method in brief: as §1
Chain of Cytochrome P450 2C9 (Homo sapiens) (P11712 whole entry, looked up): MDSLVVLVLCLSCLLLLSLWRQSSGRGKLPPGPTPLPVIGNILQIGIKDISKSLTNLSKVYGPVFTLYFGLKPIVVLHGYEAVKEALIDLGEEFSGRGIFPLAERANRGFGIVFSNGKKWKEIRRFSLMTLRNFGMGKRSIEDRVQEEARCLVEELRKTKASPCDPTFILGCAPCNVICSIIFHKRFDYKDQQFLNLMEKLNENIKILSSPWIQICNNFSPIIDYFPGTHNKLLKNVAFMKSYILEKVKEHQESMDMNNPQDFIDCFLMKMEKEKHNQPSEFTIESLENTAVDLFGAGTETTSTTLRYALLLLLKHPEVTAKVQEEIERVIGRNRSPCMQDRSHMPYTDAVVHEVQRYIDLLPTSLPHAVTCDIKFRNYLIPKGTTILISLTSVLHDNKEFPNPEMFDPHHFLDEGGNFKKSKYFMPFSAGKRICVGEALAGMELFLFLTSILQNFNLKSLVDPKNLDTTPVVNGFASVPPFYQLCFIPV
Experiment [10] deals with Cytochrome P450 1A2 (Homo sapiens) (UniProt P05177). Description: qHTS for inhibitors of CYPIA2 against the NCATS DSHEA and TCM libraries (AID 1919976). Particulars: recombinant CYP1A2 enzyme activity, luminescence; series mostly up to 37 µM. The method in brief: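 Reaction started with 1x NADPH regeneration solution and run 30-45 min, room temperature, protected from light, after compounds sat 15 min with CYP1A2 and pro-luciferin substrate. P450-Glo detection gave luminescence; furafylline served as control.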
Chain of Cytochrome P450 1A2 (Homo sapiens) (P05177 whole entry, looked up): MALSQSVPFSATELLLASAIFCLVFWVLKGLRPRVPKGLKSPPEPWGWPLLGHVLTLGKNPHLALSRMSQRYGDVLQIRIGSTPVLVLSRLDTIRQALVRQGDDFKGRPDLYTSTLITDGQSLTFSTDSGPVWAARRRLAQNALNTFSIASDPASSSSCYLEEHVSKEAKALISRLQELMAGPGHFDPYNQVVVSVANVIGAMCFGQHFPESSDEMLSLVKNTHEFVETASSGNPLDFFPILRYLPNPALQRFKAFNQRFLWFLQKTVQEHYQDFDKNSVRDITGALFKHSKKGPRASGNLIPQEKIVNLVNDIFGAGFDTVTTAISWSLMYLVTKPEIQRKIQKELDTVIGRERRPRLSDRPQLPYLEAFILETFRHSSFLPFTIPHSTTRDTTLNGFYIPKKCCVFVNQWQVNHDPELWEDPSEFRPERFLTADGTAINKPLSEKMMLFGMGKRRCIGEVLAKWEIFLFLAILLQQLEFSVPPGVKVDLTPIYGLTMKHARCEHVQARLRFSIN

Chain of Cytochrome P450 2D6 (Homo sapiens) (P10635 whole entry, looked up): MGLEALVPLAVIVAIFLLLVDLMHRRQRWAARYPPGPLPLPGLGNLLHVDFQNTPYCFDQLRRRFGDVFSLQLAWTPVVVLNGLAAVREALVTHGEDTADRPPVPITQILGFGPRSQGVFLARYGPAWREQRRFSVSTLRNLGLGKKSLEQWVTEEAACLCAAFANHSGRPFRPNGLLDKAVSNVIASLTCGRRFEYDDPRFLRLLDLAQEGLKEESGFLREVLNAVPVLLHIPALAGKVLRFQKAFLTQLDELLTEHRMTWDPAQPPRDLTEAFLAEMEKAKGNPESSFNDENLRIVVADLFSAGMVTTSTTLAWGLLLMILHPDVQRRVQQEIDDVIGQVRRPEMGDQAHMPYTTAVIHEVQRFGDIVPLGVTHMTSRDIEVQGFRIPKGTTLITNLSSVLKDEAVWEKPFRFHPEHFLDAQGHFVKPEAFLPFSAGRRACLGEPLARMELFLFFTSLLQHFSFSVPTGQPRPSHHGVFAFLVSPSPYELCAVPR
Chain of Cytochrome P450 2C19 (Homo sapiens) (P33261 whole entry, looked up, canonical isoform): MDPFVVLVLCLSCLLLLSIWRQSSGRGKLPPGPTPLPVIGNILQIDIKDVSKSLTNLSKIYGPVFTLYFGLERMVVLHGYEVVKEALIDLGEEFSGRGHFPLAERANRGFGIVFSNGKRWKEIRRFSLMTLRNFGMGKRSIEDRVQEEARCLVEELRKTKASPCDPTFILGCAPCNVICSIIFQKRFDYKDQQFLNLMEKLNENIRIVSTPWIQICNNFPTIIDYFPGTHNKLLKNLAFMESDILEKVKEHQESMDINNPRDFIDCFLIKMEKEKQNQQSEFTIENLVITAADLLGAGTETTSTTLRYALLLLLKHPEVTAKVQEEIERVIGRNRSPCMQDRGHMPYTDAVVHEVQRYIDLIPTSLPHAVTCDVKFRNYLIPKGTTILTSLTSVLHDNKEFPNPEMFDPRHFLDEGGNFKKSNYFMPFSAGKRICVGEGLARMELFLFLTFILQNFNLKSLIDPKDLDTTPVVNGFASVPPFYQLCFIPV

`CC(=O)OC1CC(O)C(C)(C)C2CC(OC(C)=O)C3(C)C(CCC4(C)C(c5ccoc5)C(=O)C5OC543)C12C` (stereo not drawn): the Potency result in [1] and in [2] was “inactive” in each case. Further, the outcome in experiment [3] and in experiment [4] was inactive.
Regarding `CCc1[nH]c2ccc(OC)cc2c1CCN(C)C`, in experiment [1], the Potency result is “inactive”. In addition, the call in experiment [3] and in experiment [4] was inactive.
Take `CCN1C[C@]2(COC)[C@H](O)C[C@H](OC)[C@]34[C@@H]5C[C@]6(O)[C@H](OC(=O)c7ccccc7)[C@@H]5[C@@](O)([C@H]([C@H](OC)[C@H]23)[C@@H]14)[C@@H](O)[C@@H]6OC`: the Potency result in experiment [1] and in experiment [2] was “inactive” throughout. Moreover, the call in [3] and in experiment [4] was inactive.
Regarding `C=CC(C)(C)c1[nH]c2cccc3c2c1C[C@@H]1[C@@H]3[C@@H](OC(C)=O)[C@H](C)CN1C`, the Potency entry in experiment [1] and in experiment [2] was “inactive” throughout. Besides, the outcome in experiment [3] and in experiment [4] was inactive.
Consider `COC1CC(=O)C23C(=O)NC(CC(C)C)C2C(C)=C(C)C(OO)C3/C=C(\C)CCC(O)C1O` (stereo not drawn), for which, in experiment [1], the Potency entry is “inactive”. Moreover, the compound was classed as inactive in experiment [3] and in experiment [4].
Regarding `CCC1NC(=O)C2C(Cl)C(Cl)CN2C(=O)C(C(C)O)NC(=O)CC(c2ccccc2)NC(=O)C(CO)NC1=O` (stereo not drawn), the Potency entry in [1] was “inactive”. Further, the compound was classed as inactive in experiment [3] and in experiment [4].
For the compound `Cc1cccc(NC(=O)N[C@@H]2N=C(c3ccccc3)c3ccccc3N(C)C2=O)c1`, the Potency entry in experiment [1] and in [2] was “inactive” in each case. Besides, in experiment [4], the result was inactive.
With `C[C@]12CC[C@@H](O)C[C@H]1CC[C@@H]1[C@@H]2CC[C@]2(C)C(=O)CC[C@@H]12`, the Potency result in experiment [1] and in experiment [2] was “inactive” throughout. In addition, the call in experiment [3] and in experiment [4] was inactive.
Regarding `COc1cc(C(=O)O[C@H]2[C@@H]3C=CO[C@@H](O[C@@H]4O[C@H](CO)[C@@H](O)[C@H](O)[C@H]4O)[C@@H]3[C@@]3(CO)O[C@@H]23)ccc1O`, the Potency entry in [1] is “inactive”. Besides, the compound was called inactive in [3] and in experiment [4].
Take `C/C=C(\C)C(=O)O[C@H]1[C@H](OC(C)=O)[C@]2(CO)[C@H](O)[C@H](O)[C@]3(C)C(=CCC4[C@@]5(C)CC[C@H](O[C@@H]6O[C@H](C(=O)O)[C@@H](O)[C@H](O[C@@H]7OC[C@H](O)[C@H](O[C@@H]8OC[C@H](O)[C@H](O)[C@H]8O)[C@H]7O)[C@H]6O[C@@H]6O[C@H](CO)[C@@H](O)[C@H](O)[C@H]6O)C(C)(C)C5CC[C@]43C)[C@@H]2CC1(C)C` (stereo partly drawn): in experiment [1], the outcome was “inactive [at 11.6 µM]”. Further, in experiment [2], the activity change, negative = thiol reactive is 214% [at 11.5 µM]. The activity, negative = inhibition in experiment [3] was 2.49% [at 11.6 µM]. Besides, the redox activity (% of DA3003) in experiment [4] is 9.29% [at 11.5 µM].
As for `Clc1ccc(OCC2=NCCN2)cc1Cl`, the Potency result in experiment [1] and in [2] was “inactive” each time. Also, the compound was called inactive in experiment [3] and in [4].
Regarding `COC(=O)C1(C)CCC(O)C2(C)c3cc(O)c(C(C)C)cc3C(O)C(OC(C)=O)C12` (stereo not drawn), in experiment [1], the Potency result is “inactive”. Also, in experiment [3], the call was inactive.
Regarding `C/C=C(\C)C(=O)OC1CC2C(C)(C)OC(=O)CC(OC(C)=O)C2(C)C2CC(OC(=O)C(C)C)C3(C)C(c4ccoc4)CC4OC43C12C` (stereo not drawn), the Potency entry in experiment [1] and in experiment [2] was “inactive” throughout. In addition, the compound was classed as inactive in experiment [3] and in [4].
Turning to `C[C@@]1(C(=O)O)CC[C@]2(C)CC[C@]3(C)C4=CC(=O)c5cc(O)c(O)cc5[C@]4(C)CC[C@@]3(C)[C@@H]2C1`, the Potency result in experiment [1] was “inactive”. Moreover, the compound was called inactive in [3].
`CC(C)C1(OO)C=C2C(=O)CC3C(C)(C(=O)O)CCCC3(C)C2CC1` (stereo not drawn): the Potency entry in experiment [1] and in experiment [2] was “inactive” in each case. Moreover, the outcome in experiment [3] and in experiment [4] was inactive.
With `COC(=O)[C@@]12C(=O)C(C)C(=O)[C@]1(C)C(C)=C[C@H]1[C@]3(C=O)CC[C@H](OC(C)=O)C(C)(C)[C@H]3CC[C@@]12C` (stereo partly drawn), the Potency entry in experiment [1] is “inactive”. For the same compound, the result in experiment [3] and in experiment [4] was inactive.
Consider `CN1C(=O)c2ccccc2NC(=O)C1Cc1ccccc1` (stereo not drawn), for which the Potency entry in [1] was “inactive”. For the same compound, the result in experiment [3] and in [4] was inactive.
Consider `COC1CC(OC2CCC3(C)C(CCC4C3CCC3(C)C(C5=CC(=O)OC5)C(OC(C)=O)CC43O)C2)OC(C)C1OC1OC(CO)C(O)C(O)C1O` (stereo not drawn), for which the Potency result in experiment [1] is “inactive”. For the same compound, the compound was called inactive in [3].
In the case of `COC1CC(O[C@H]2CC[C@]3(C=O)C4CC[C@]5(C)[C@@H](C6=CC(=O)OC6)CC[C@]5(O)[C@@H]4CC[C@]3(O)C2)OC(C)C1O[C@@H]1O[C@H](CO)[C@@H](O)[C@H](O)[C@H]1O` (stereo partly drawn), the Potency result in experiment [1] and in experiment [2] was “inactive” in each case. Further, the outcome in experiment [3] and in [4] was inactive.
As to `CN1C(=O)c2ccccc2NC(=O)[C@]12O[C@@H]2c1ccccc1`, the Potency entry in experiment [1] is “inactive”. The outcome in [3] and in experiment [4] was inactive.
`O=Cc1ccco1`: the call in experiment [5] and in [7] was inactive. In [6], the Potency was 6.31 µM (active).
Turning to `CN1CCC[C@@H]1Cc1c[nH]c2ccc(Nc3ncccc3[N+](=O)[O-])cc12`, the Potency entry in [1] was “inactive”. In addition, in [2], the Potency is 1.68 µM (active). Also, the call in experiment [4] was inactive.
Turning to `Cc1c(Cl)cccc1S(=O)(=O)Nc1nc(CC(=O)N2CCN(C)CC2)cs1`, the Potency entry in experiment [1] and in experiment [2] was “inactive” each time. Besides, the call in experiment [4] was inactive.
Consider `COC1C(O)C(C)OC(OC2C(CO)O[C@@H](O[C@@H]3CC4CCC5C(CC[C@]6(C)[C@@H](C7=CC(=O)OC7)CC[C@]56O)[C@@]4(C)[C@H](O)C3)C(O)C2O)C1O` (stereo partly drawn), for which the Potency result in experiment [1] and in experiment [2] was “inactive” each time. The result in experiment [3] and in [4] was inactive.
Turning to `O=C/C=C/c1ccccc1`, the result in experiment [8], in experiment [5], in experiment [9], in experiment [7] and in [10] was inactive.
Turning to `CN(C)CCc1c[nH]c2ccc(CN3CCN(C)S3(=O)=O)cc12`, the Potency entry in [1] and in [2] was “inactive” throughout. Further, the compound was called inactive in [3] and in experiment [4].
